# High-throughput results as filed in PubChem.
# Only some compounds are listed: those with a hit (about 3.9% of all), similar ones and a draw of the others.
# D1 ag – agonists of human D1 dopamine receptor | P21728 | HEK293 T-REx D1 cells, calcium flux, agonist mode | activation, % at 2 µM | 1% of 360,000 active | AID 504660; in the data active = activation above about 30%
# Target sequence (P21728 whole entry, looked up): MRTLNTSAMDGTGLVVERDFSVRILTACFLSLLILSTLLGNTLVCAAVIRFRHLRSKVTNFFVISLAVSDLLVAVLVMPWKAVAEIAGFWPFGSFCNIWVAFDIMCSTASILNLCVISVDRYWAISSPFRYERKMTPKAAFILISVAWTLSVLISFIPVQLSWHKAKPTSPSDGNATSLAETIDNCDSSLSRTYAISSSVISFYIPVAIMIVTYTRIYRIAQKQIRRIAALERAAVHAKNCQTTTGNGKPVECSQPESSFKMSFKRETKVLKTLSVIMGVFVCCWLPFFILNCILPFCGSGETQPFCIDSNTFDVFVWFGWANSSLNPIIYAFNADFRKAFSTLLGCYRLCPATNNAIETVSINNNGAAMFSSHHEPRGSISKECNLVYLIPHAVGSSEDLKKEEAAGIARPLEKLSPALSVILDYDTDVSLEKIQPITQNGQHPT
#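 Inducible HEK293 T-REx D1 cells, force-coupled to calcium signalling, were plated at 4000 cells/well with tetracycline and held overnight at 30 C. After no-wash calcium dye loading, compound-evoked calcium rise over 180 s flagged agonists.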
# D1 antag – human D1 dopamine receptor antagonism. 3.2% of 360,000 active. HEK293 TREx D1 cells, calcium flux, dopamine EC80; active compounds read low. activity change, negative = inhibition, % at 10 µM; in the data active = activity change below about -30%
#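 Inducible Hek293 Trex D1 cells (tetracycline, overnight, 30 C). Calcium dye 30–90 min RT. Antagonist mode: EC80 dopamine added after 180 s compound read.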
# Eya2 phos inh – Eya2 (human) phosphatase inhibition; AID 488837; Potency, µM (series often up to 76.9 µM), hits mostly inhibitors; O00167; 0.006% of 330,000 active; recombinant Eya2, OMFP fluorescence dephosphorylation (OMFP is methylfluorescein phosphate)
#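 Eya2 protein (added as 0.2 uM solution) was preincubated with compound for 10 min at ambient temperature in 50 mM HEPES pH 7.5, 50 mM NaCl, 5 uM MgCl2, 0.05% BSA, 1 mM DTT. OMFP (added at 50 uM) then reacted 10 min; fluorescence read at 485/525 nm.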
# GALK inhibitor – blocks human galactokinase activity. AID 1868. P51570. Purified GALK, Kinase-Glo residual ATP luminescence. Potency, µM (doses to about 57.5 µM), usual class: inhibitors. 0.007% of 270,000 active
#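 Galactose (100 uM) and ATP (35 uM) were turned over by 5 nM GALK for 1 h at RT. Kinase-Glo Plus then converted the remaining ATP into a luminescent signal.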
# USP2a block – inhibitors of human ubiquitin-specific protease USP2a. O75604. USP2 core, Ub-CHOP2 coupled fluorogenic reporter, 485/531. Potency, µM (titrated, usually from 38.3 µM), hits mostly inhibitors. 0.01% of 330,000 active
#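 USP2 core (10nM final) preincubated 30min RT with compound in 20mM Tris-HCl pH 8.0, 2mM CaCl2, 2mM beta-mercaptoethanol, 0.05% CHAPS; 25nM Ub-CHOP2 plus 25nM reporter substrate added, fluorescence (Ex485/Em531) read after 60min.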
# D1 PAM – human D1 dopamine receptor positive modulation. HEK293 TREx D1 cells, calcium flux, dopamine EC20 potentiation. 0.036% of 360,000 active. P21728. potentiation, % at 10 µM; in the data active = potentiation above about 30%
# A number is an active result; 0 = inactive; ? = inconclusive; - = not tested or not shown. Unless noted, calls come from the whole dose curve; as a rule, active = well fitted inhibition curve with a large enough effect; inconclusive = small, poorly fitted or top-dose-only effect, or effect the other way; inactive = flat fitted curve, though single readings scatter.
SMILES,D1 ag,D1 antag,Eya2 phos inh,GALK inhibitor,USP2a block,D1 PAM
COc1ccc(Nc2ncnc3sccc23)cc1OC,0,0,0,0,0,0
Cc1oc(-c2ccc(Cl)cc2)nc1CN1CCCC(C(=O)NCc2ccccc2)C1 (configuration not stated),0,0,-,-,-,0
Cc1cccc(N2CCN(C(=O)C3CCCN(S(=O)(=O)c4ccc5c(c4)oc(=O)n5C)C3)CC2)c1C (configuration not stated),0,-30.8,-,-,-,0
CC(=O)c1ccc(S(=O)(=O)NC2CC(=O)N(c3ccc(Cl)cc3)C2)cc1 (configuration not stated),0,-33.6,0,-,0,0
CC(C)C(=O)Nc1c(C(=O)N2CCN(c3ccccc3F)CC2)oc2ccccc12,0,0,-,-,-,0
CCN(CC(=O)Nc1c(F)cccc1F)C(=O)Cc1ccc2c(c1)CCC2,0,-34,0,-,0,0
Cc1cc(C)n2nc(-c3ccsc3-n3c(C)ccc3C)cc2n1,0,-55,0,0,0,0
Cc1ccc(CCNC(=O)c2cc3c(=O)n(C)c4ccccc4c3n2C)cc1,0,0,-,-,-,0
O=C(NCCc1ccc(Cl)cc1)Nc1ccc(F)cc1,0,0,0,0,0,0
CCOC(=O)c1cnc2c(Cl)c(Cl)ccc2c1Nc1ccc(N(C)C)cc1,0,0,-,-,-,0
CN(C)S(=O)(=O)c1ccc(S(=O)(=O)N2CCN(CCC#N)CC2)cc1,0,-33,0,0,0,0
Cc1cc(C)c2oc(-c3cccc(NC(=O)COc4ccccc4Cl)c3C)nc2c1,0,0,-,-,-,0
CCCCCCCCCCCCCCCC(=O)OC[C@H](COP(=O)([O-])OCC[N+](C)(C)C)OC(=O)CCCCCCCCCCCCCCC,0,0,0,-,0,0
Cc1oc(-c2ccc(C(=O)NCc3ccccc3Cl)cc2)nc1CN1CCc2ccccc21,0,0,-,-,-,0
Nc1nc2nc(-c3ccccc3)cc(C(F)(F)F)c2s1,0,0,0,0,0,0
CNCc1c(OCc2ccc(F)cc2)ccc2ccccc12,0,-33.1,0,0,0,0
O=C(Cc1cccc([N+](=O)[O-])c1)NCc1nc2cccnc2n1Cc1ccc(F)cc1,0,0,-,-,-,0
Cc1c(Cl)cccc1NC(=S)NN,0,0,0,0,0,0
O=C(CNC(=O)C1COc2ccccc2O1)N/N=C\c1ccc(Cl)cc1 (configuration not stated),0,-36,0,0,0,0
CC(=O)N1CCCc2cc(S(=O)(=O)N3CCCC(C(=O)Nc4cc(C)ccc4C)C3)ccc21 (configuration not stated),0,0,0,0,0,0
Fc1ccc(Nc2nc(NCc3ccco3)c3ccccc3n2)cc1,0,-46,0,0,0,0
CCC(C)(C)NC(=O)CN(C(=O)c1snc(C(N)=O)c1N)c1ccc2c(c1)OCCO2,0,0,0,0,0,0
CCOc1ccc(-c2c(C)nn3c(C)c(C(=O)NCc4ccc(C)o4)cnc23)cc1OCC,0,-33.6,-,-,-,0
Brc1ccc(-c2csc(/N=C/N3CCOCC3)n2)cc1,0,-33.4,0,0,0,0
Cc1cc(C)nc(/N=C(\N)Nc2ccc(OCc3ccccc3)cc2)n1,102,-38,0,0,0,0
SMILES,D1 ag,D1 antag,Eya2 phos inh,GALK inhibitor,USP2a block,D1 PAM
CCCn1c(CN(C)Cc2ccccc2)nc2c1c(=O)n(C)c(=O)n2C,0,-43,0,0,0,0
CCOC(=O)c1noc2nc(C)n(CC(=O)Nc3ccc(Br)cc3C)c(=O)c12,0,0,-,-,-,0
CC(C)(c1ccccc1)c1ccc(OCC(O)CNC2CCN(Cc3ccccc3)CC2)cc1 (configuration not stated),67,0,?,0,0,0
CCN(Cc1ccc(OC)cc1)c1ccc(-c2nc(-c3ccncc3)no2)cc1[N+](=O)[O-],0,0,-,-,-,0
CSc1nn(Cc2cccc(Cl)c2)c(N(C(C)=O)C(C)=O)c1S(=O)(=O)c1ccccc1,0,-61,-,-,-,0
Cc1ccc(S(=O)(=O)N2CCC(C(N)=O)CC2)cc1[N+](=O)[O-],0,-39,0,0,0,0
CN(C)CC/C=C1/c2ccccc2Sc2ccc(Cl)cc21,0,-95.9,0,0,0,0
CC1Cc2nc(SCC(=O)N3CCOCC3)n(C)c(=O)c2S1 (configuration not stated),0,0,0,0,0,0
CC(C)c1ccc(NC(=O)CCCN2C(=O)NC(C)(C)C2=O)cc1,0,-53,0,-,0,0
Cc1ccc(NC(=O)C2CCCN(S(=O)(=O)c3ccc4[nH]c(=O)ccc4c3)C2)cc1Cl (configuration not stated),0,-48.3,-,-,-,0
